Test results as given in PubChem BioAssay AID624351 (Southern Research Specialized Biocontainment Screening …, 2012).
Several values for one entry are separate records, joined by “and”; a condition that tells them apart may be missing. Identical values can stand only once. Screen size: about 2,400 compounds; about 1,400 (58%) were called active.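 Rule for the calls: active = inhibition of 30% or more at any tested dose; inconclusive = primary hits over the limit that were never retested; inactive = the rest.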 The set was probably picked from earlier hits. The list shows a part of the results.

Assay: coupled detection enzyme interference, dose response, artefact control for MgcRacGAP inhibitor project, biochemical, coupled enzyme counter-screen (AID 624351);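 note: signal is the ADP detection kit reading of free GDP without any GAP enzyme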;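 for inhibition: 0% = median positive control wells and 100% = median negative control wells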
Conditions: ADP Hunter coupled enzyme counter-screen, fluorescence, no MgcRacGAP; series mostly up to 80 µM; inhibition: at the top concentration

| Compound | IC50 | inhibition |
| --- | --- | --- |
| CN1C2CCC1/C(=C/c1ccccn1)C(=O)/C2=C\c1ccccn1 | – | 1.44% (inactive) |
| Cc1ccc(OCC(=O)N2CCN(CC3CC4C=CC3C4)CC2)cc1 (stereo unspecified) | – | 4.58% (inactive) |
| CC1CN1P(=O)(Oc1ccc2ccccc2c1)N1CC1C (stereo unspecified) | – | 26.3% (inactive) |
| CSc1nc(N)c(N=Nc2ccc([As](=O)(O)O)cc2)c(=O)[nH]1 | – | 5.1% (inactive) |
| Cc1cc(N(C)C)ccc1N=Nc1ccc(N)cc1 | 33.7 µM (active) | – |
| Fc1ccc(CNCCc2ccccc2)cc1 | – | 17.9% (inactive) |
| O=C(O)c1ccccc1-c1ccc(C=C2C(=O)N(c3ccccc3)C(=S)N(c3ccccc3)C2=O)o1 | – | -13.5% (inactive) |
| COc1cc(-c2ccc(N)c(OC)c2)ccc1N | 8.45 µM (active) | – |
| COc1ccc(CCNCc2cccc(C(F)(F)F)c2)cc1OC | – | 7.61% (inactive) |
| c1ccc2c(c1)Nc1ccccc1S2 | 17.2 µM (active) | – |
| CCc1c(C)nc(N)nc1N1N=C1SC(C(C)=O)C(C)=O | – | 12.9% (inactive) |
| COc1ccccc1OCC#CCN1CCCC(C)C1 (stereo unspecified) | – | 14.2% (inactive) |
| Cc1ccc(N2C(=O)NC(=O)/C(=C/c3ccoc3)C2=O)cc1 | – | 1.28% (inactive) |
| NC(N)=N/N=C/c1ccc(N(c2ccccc2)c2ccccc2)cc1 | – | 9.2% (inactive) |
| Cc1cccc(OCC(=O)N2CCN(Cc3ccncc3)CC2)c1 | – | 26.2% (inactive) |
| COc1ccccc1OCC#CCN1CCCC1 | – | 13.8% (inactive) |
| Cc1ccc(OCC(=O)N2CCN(Cc3ccc([N+](=O)[O-])cc3)CC2)cc1 | – | 11.2% (inactive) |
| CCN1CCN(c2ccc(N)c(C)c2)CC1 | 45.2 µM (active) | – |
| O=C1NC(=S)N(C2CC2)C(=O)/C1=C/c1ccc2c(c1)CCN2CCCCl | – | -10.9% (inactive) |
| CC1=NNC(=O)C1Br (stereo unspecified) | – | 5.41% (inactive) |
| Cc1cc(-c2ccc(N)c(C)c2)ccc1N | 14.2 µM (active) | – |
| CN(C)[C@@H]1C(=O)C(C(N)=O)=C(O)[C@@]2(O)C(=O)C3=C(O)c4c(O)cccc4[C@@](C)(O)[C@H]3[C@H](O)[C@@H]12 | – | -9.39% [at 5 µM] (inactive) |

| Compound | IC50 | inhibition |
| --- | --- | --- |
| CC1=NCCc2c1[nH]c1cc(O)ccc21 | 10.2 µM (active) | – |
| CN1CCN(c2ccc(N)cc2)CC1 | 42.7 µM (active) | – |
| Cc1nn(CCC#N)c2c1P(=S)(N1CCCC1)OC(c1ccc(F)cc1)=N2 (stereo unspecified) | – | 2.38% (inactive) |
| O=C(COc1ccc2ccccc2c1)N1CCN(Cc2ccncc2)CC1 | – | 27% (inactive) |
| Nc1ccc(N=Nc2ccc(N)cc2)cc1 | 20.5 µM (active) | – |
| Cc1cc(/C=C2\C(=O)NC(=O)N(c3ccc(Br)cc3)C2=O)c(C)n1-c1cc(C(=O)O)cc(C(=O)O)c1 | – | -1.86% (inactive) |
| Cn1cccc1/C=C1\C(=O)NC(=O)N(Cc2ccco2)C1=O | – | 4.1% (inactive) |
| COc1cccc(CN2CCN(Cc3cccc(F)c3)CC2)c1 | – | 25.4% (inactive) |
| Cc1cc(-c2cc(C)c(N)c(C)c2)cc(C)c1N | 11.2 µM (active) | – |
| Cc1ccc(CN2CCN(Cc3ccccc3F)CC2)cc1 | – | 25.6% (inactive) |
| COc1cc2c(ccc3c4cc(OC)c(OC)cc4c[n+](C)c23)cc1O | – | 25.9% (inactive) |
| C1=Cc2ccccc2Nc2ccccc21 | 12.4 µM (active) | – |
| NCCc1cc(O)c(O)cc1O | – | -8.6% [at 5 µM] (inactive) and -17.1% [at 5 µM] (inactive) |
| O=C(O)CCn1cc(C=C2C(=O)NC(=O)NC2=O)c(-c2ccc(Br)cc2)n1 | – | 2% (inactive) |
| O=C1NC(=O)C(=Cc2c(Cl)cccc2Cl)C(=O)N1 | – | 2.89% (inactive) |
| COc1ccc(CN2CCN(Cc3ccccc3OC)CC2)cc1 | – | 26.5% (inactive) |
| CN(C)c1ccc2c(c1)N=C(c1ccco1)OP2(=S)N1CCOCC1 (stereo unspecified) | – | 3.53% (inactive) |
| COc1ccc(/C=C2\C(=O)NC(=S)N(C)C2=O)cc1C | – | 6.6% (inactive) |
| COc1cc(/C=C2/C(=O)NC(=O)N(c3ccccc3)C2=O)ccc1O | – | 20.2% (inactive) |
| COc1cc(N2CCOCC2)ccc1/C=C1\C(=O)NC(=O)N(Cc2ccc3c(c2)OCO3)C1=O | – | 4.02% (inactive) |
| Clc1ccc(OCC#CCN2CCCCCC2)cc1 | – | 12.5% (inactive) |
| COc1ccc(-n2c(/C=C/c3ccc(O)c(OC)c3)nc3ccccc3c2=O)cc1 | 43.2 µM (active) | – |

| Compound | IC50 | inhibition |
| --- | --- | --- |
| N/C(=N\[N+](=O)[O-])N/N=C/c1ccc(O)cc1 | 20.8 µM (active) | – |
| CC[N+](C)(CC)CCCCOc1ccc2c(c1)C(=O)c1cc(OCCCC[N+](C)(CC)CC)ccc1-2 | – | -3.48% (inactive) |
| Cc1cc(/C=C2\C(=O)NC(=O)N(c3cccc(F)c3)C2=O)c(C)n1-c1cc(C(=O)O)cc(C(=O)O)c1 | – | -5.74% (inactive) |
| COc1ccc(CNCCc2ccc(Cl)cc2)c(OC)c1OC | – | 15.8% (inactive) |
| CNC(=O)Oc1ccc(-c2cn3cc(C)ccc3n2)cc1 | 37.7 µM (active) | – |
| Cc1cccc(N2C(=O)/C(=C/c3ccc(CN(CCC#N)S(C)(=O)=O)o3)C(=O)NC2=S)c1 | – | -15.4% (inactive) |
| O=C(O)CCn1cc(C=C2C(=O)NC(=S)NC2=O)c(-c2cccc(Br)c2)n1 | – | 2.64% (inactive) |
| COc1ccc(CCNCc2ccccc2)cc1 | – | 14.1% (inactive) |
| COP(=S)(OC)SCn1nnc2ccccc2c1=O | – | 3.35% (inactive) |
| c1ccc(CN2CCN(Cc3ccc4ccccc4c3)CC2)cc1 | – | 21% (inactive) |
| CN(C)c1ccc(/C=C2/C(=O)NC(=O)N(Cc3ccco3)C2=O)cc1 | – | -2.93% (inactive) |
| N/C(=N\N=C/c1ccc(-c2ccc(O)c(C(=O)O)c2)o1)N[N+](=O)[O-] | – | 9.45% (inactive) |
| O=C(NC1CCCCC1)Oc1cc2oc(=O)sc2cc1Cl | – | 6.33% (inactive) |
| CN(C)c1ccc(NC(=O)CN2C(=O)CN=C(c3ccccc3)c3ccccc32)cc1 | 73.3 µM (active) | – |
| COc1cc(OC)c(OC)cc1/C=C1\C(=O)NC(=O)N(Cc2ccccc2)C1=O | – | 6.49% (inactive) |
| CN1CCN(c2ccc(N)c(N3CCN(C)CC3)c2)CC1 | 56 µM (active) | – |
| O=C1NC(=O)C(=Cc2cc(Cl)ccc2OCc2ccc(C(=O)O)cc2)C(=O)N1 | – | 3.85% (inactive) |
| COc1cc(C=C2C(=O)NC(=O)NC2=O)ccc1OCc1ccc([N+](=O)[O-])cc1 | – | 3.37% (inactive) |
| C=CCN1C(=O)/C(=C/c2ccc(Br)s2)C(=O)NC1=S | – | 1.24% (inactive) |
| O=C(O)Cn1cc(/C=C2\C(=O)NC(=O)N(c3ccc(Cl)cc3)C2=O)c2ccccc21 | – | 0.89% (inactive) |
| O=C1CN(O)C(c2ccccc2)=c2cc(Br)ccc2=N1 | – | -8.57% (inactive) |
| COc1cc(CNCCc2ccc3c(c2)OCO3)cc(OC)c1OC | – | 18% (inactive) |
